Mcl1-Bid inh: disrupts binding of human Mcl-1 to Bid peptide; Q07820; TR-FRET Mcl-1/Bid-Dy647 peptide binding, 1536-well; inhibition, % at 21.7 µM; actives 0.97% (n = 220,000);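 active = compounds that cut the binding signal by more than half at the single screening dose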;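 also: His-tagged Mcl-1 with europium anti-His antibody binding Bid BH3 peptide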
Target sequence (Q07820 whole entry, looked up): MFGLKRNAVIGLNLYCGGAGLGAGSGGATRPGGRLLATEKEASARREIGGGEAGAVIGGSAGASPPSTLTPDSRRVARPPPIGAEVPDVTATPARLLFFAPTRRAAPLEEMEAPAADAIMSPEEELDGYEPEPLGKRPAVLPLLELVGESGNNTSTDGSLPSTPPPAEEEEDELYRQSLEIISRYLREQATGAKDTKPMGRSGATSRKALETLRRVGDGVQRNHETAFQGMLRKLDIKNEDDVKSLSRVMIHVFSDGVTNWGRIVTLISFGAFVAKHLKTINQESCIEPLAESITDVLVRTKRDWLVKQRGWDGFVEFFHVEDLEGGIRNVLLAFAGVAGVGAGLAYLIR
TNF death inh: blocks TNF-alpha induced death of Jurkat FADD-/- cells; actives 0.068% (n = 220,000); activation (protection from cell death), % at 10 µM; Jurkat FADD-/- TNF necroptosis rescue, ATP luminescence, 24 h; 0 = TNF only, 100 = no-TNF cells;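 active = activation, meaning protection from cell death, of at least 50% relative to plate controls; inactive = activation below 50%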;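 also: necroptosis triggered by 40 ng/mL TNF-alpha added together with compound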
zVAD death inh: L929 zVAD cell death inhibition | AID 1377 | L929 zVAD necroptosis rescue, ATP luminescence, 24 h; with zVAD 60 µM | actives 0.38% (n = 220,000) | viability rescue, % at 10 µM;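 active = activation, scaled between plate controls, above about 75%, limit read from the data; inactive = activation under that limit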
Mcl1-Noxa inh: disrupts binding of human Mcl-1 to Noxa peptide; Q07820; actives 1.5% (n = 220,000); AID 1022; TR-FRET Mcl-1/Noxa peptide binding, 2 h; inhibition, % at 21.7 µM;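 active = compounds that cut the protein-peptide binding signal by more than 50% relative to plate controls in a single-dose test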;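 also: His-tagged Mcl-1 with rhodamine Noxa BH3 peptide and terbium anti-His antibody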
MCL1-BIM inh: disrupts human MCL1 binding to BIM-BH3 peptide. actives 0.68% (n = 320,000). inhibition, % at 10.9 µM. GST-MCL1 / FITC-Bim-BH3 fluorescence polarization. AID 2057;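 active = inhibition above the mean inhibition of all tested compounds plus 3 SD, set per campaign, cut at about 40% in these data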;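 also: higher means more loss of mP so more displacement of Bim peptide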
Bim-Mcl-1: human Bim-Mcl-1 interaction inhibition. Bead-based flow cytometry, Bim peptide-Mcl-1 binding. inhibition, % at 10 µM. actives 0.1% (n = 190,000); in the data active = inhibition above about 40%
Large screens that a line does not name were inactive. An excerpt weighted towards active compounds, which were near 2.4% of everything screened.

CC(=O)Nc1sc(NC(=O)c2ccc([N+](=O)[O-])cc2)nc1-c1cccs1	none (no result: Bim-Mcl-1)
O=C(c1ccc([N+](=O)[O-])cc1)N1CCSC1c1ccccc1Cl (stereo not drawn)	TNF death inh 50.9
O=C(Nc1ccc(F)c(F)c1)C1=COCCO1	none (no result: Mcl1-Bid inh, TNF death inh, zVAD death inh, Mcl1-Noxa inh, Bim-Mcl-1)
CCCS(=O)(=O)NCc1ccc2c(c1)cc(C)n2C	none
CN1C(=O)/C(=C/c2cn(CC(=O)N3CCCCC3)c3ccccc23)c2ccccc21	Mcl1-Noxa inh 97.0
CCOc1cc(/C=C2\C(=N)N3N=C(C)SC3=NC2=O)ccc1OCCOc1cccc(OC)c1	none (no result: Mcl1-Bid inh, TNF death inh, zVAD death inh, Mcl1-Noxa inh, Bim-Mcl-1)
CNC(=O)c1ccc(Nc2nnc(-c3ccc(O)cc3)c3ccccc23)cc1	none (no result: Mcl1-Bid inh, TNF death inh, zVAD death inh, Mcl1-Noxa inh, Bim-Mcl-1)
Cc1ccccc1OCc1nc2ccccc2c(=O)n1/N=C/c1cn[nH]c1-c1ccc(Br)cc1	none
O=C1c2ccncc2C(=O)N1Cc1cccc(Cl)c1	none
O=c1cc(CO)oc(C(Nc2ccccn2)c2cccc(F)c2)c1O (stereo not drawn)	Mcl1-Noxa inh 52.2
CC1(C)CC(=O)C=C(c2ccc3[nH]ccc3c2)C1	none (no result: Mcl1-Bid inh, TNF death inh, zVAD death inh, Mcl1-Noxa inh, Bim-Mcl-1)
CSC1=NSC2=NC(=O)/C(=C/c3coc4ccccc4c3=O)C(=N)N12	MCL1-BIM inh 52
COC(C(=O)Nc1ccc(F)c(F)c1)c1ccccc1 (stereo not drawn)	TNF death inh 99 (no result: Mcl1-Bid inh, Mcl1-Noxa inh, Bim-Mcl-1)
CCCCn1c(N)c(N(CCC(C)C)C(=O)C2CCCC2)c(=O)[nH]c1=O	none (no result: Mcl1-Bid inh, TNF death inh, zVAD death inh, Mcl1-Noxa inh, Bim-Mcl-1)
CCOc1ccc(S(=O)(=O)N(CC(=O)N/N=C/c2ccc(-c3ccc([N+](=O)[O-])cc3)o2)c2ccccc2)cc1	Mcl1-Noxa inh 65.1
O=C(CN1CCN(c2ccc(F)cc2)CC1)NCc1ccc(Cl)cc1	none (no result: Mcl1-Bid inh, TNF death inh, zVAD death inh, Mcl1-Noxa inh, Bim-Mcl-1)
CC(C)CN(C(=O)c1cc(=O)[nH]c2ccccc12)c1c(N)n(Cc2ccccc2)c(=O)[nH]c1=O	none (no result: Mcl1-Bid inh, TNF death inh, zVAD death inh, Mcl1-Noxa inh, Bim-Mcl-1)
Cc1cc2ccccc2n1CCNC(=O)c1ccc(Br)o1	MCL1-BIM inh 48.0
Cc1ccccc1OCC(=O)Nc1ccc2c(c1)Cc1ccccc1-2	none
CCOC(=O)c1ccccc1NC(=O)COC(=O)C(CCSC)NC(=O)COc1ccccc1 (stereo not drawn)	none (no result: Mcl1-Bid inh, TNF death inh, zVAD death inh, Mcl1-Noxa inh, Bim-Mcl-1)
CCOC(=O)c1c(NC(=O)Cc2ccccc2)sc2c1CCN(C)C2	none (no result: Mcl1-Bid inh, TNF death inh, zVAD death inh, Mcl1-Noxa inh, Bim-Mcl-1)
O=C(c1ccc2c(c1)[nH]c(=S)n1c3ccccc3nc21)N1CCN(c2ncccn2)CC1	none
Cc1nn(C(C)C(=O)N/N=C/c2ccc(N(C)C)cc2)c(C)c1[N+](=O)[O-] (stereo not drawn)	none (no result: Bim-Mcl-1)
COc1ccccc1C1C([N+](=O)[O-])=CC([N+](=O)[O-])=CN1C (stereo not drawn)	none
CCCSC1=N/C(=C\c2ccc3c(c2)OCO3)C(=O)S1	none
O=C(O)c1ccc(N/N=C/c2cn(Cc3ccccc3F)c3ccccc23)cc1	Mcl1-Noxa inh 58.9 (no result: Bim-Mcl-1)
O=[N+]([O-])c1cc(Br)c(O)c(/C=N/Nc2nnnn2-c2cccc3ccccc23)c1	Mcl1-Bid inh 66
CCN(c1ccc(OC)cc1)S(=O)(=O)c1csc(C(=O)N2CCCC2)c1	none (no result: Mcl1-Bid inh, TNF death inh, zVAD death inh, Mcl1-Noxa inh, Bim-Mcl-1)
CC(CN1CCOCC1)OC(=O)c1ccccc1Cl (stereo not drawn)	none (no result: Mcl1-Bid inh, TNF death inh, zVAD death inh, Mcl1-Noxa inh, Bim-Mcl-1)
Cc1c(C(=O)Oc2ccc(-c3cnc4ccccc4n3)cc2)cccc1[N+](=O)[O-]	zVAD death inh 80.8, Mcl1-Noxa inh 67.3
N#C/C(=C\c1sc(N2CCOCC2)nc1-c1ccccc1)C(=O)Nc1cccc2ccccc12	Mcl1-Bid inh 57.1 (no result: MCL1-BIM inh)
CC1C2(C)OC(=N)C(C#N)(C(C)O2)C1(C#N)C#N (stereo not drawn)	MCL1-BIM inh 48.4 (no result: Bim-Mcl-1)
CSC1=NSC2=NC(=O)/C(=C\c3cccs3)C(=N)N12	none
C=CCN1CCN(C(=O)c2ccc3c(c2)OCO3)CC1	none (no result: Mcl1-Bid inh, TNF death inh, zVAD death inh, Mcl1-Noxa inh, Bim-Mcl-1)
CC(=O)Nc1sc(N/N=C\c2ccco2)nc1-c1cccs1	Mcl1-Noxa inh 73.5
Cc1ccc(NC(=O)c2ccc3ncsc3c2)cc1S(=O)(=O)N(C)C	Mcl1-Bid inh 67 (no result: Bim-Mcl-1)
Clc1ccc(Cn2cnc3ccccc32)cc1	none
Cc1cc(-c2nn3c(-c4ccccc4)nnc3s2)c2ccccc2n1	none
O=S1(=O)c2ccccc2N=NN1Cc1ccc(Cl)cc1	Mcl1-Noxa inh 53.2
O=C(Cc1ccc(S(=O)(=O)N2CCOCC2)s1)Oc1ccc(F)cc1	none (no result: Mcl1-Bid inh, TNF death inh, zVAD death inh, Mcl1-Noxa inh, Bim-Mcl-1)
CC(C)CC(=O)N1CCN(CC2CC=CCC2)CC1 (stereo not drawn)	Mcl1-Bid inh 57
CS(=O)(=O)c1ccc2c(c1)sc1nc(=O)c(/C=C3/C=CC(=O)C(O)=C3)c(N)n12	Mcl1-Noxa inh 90.3 (no result: Bim-Mcl-1)
CC(NC(=O)COC(=O)/C=C/c1ccc2c(c1)OCO2)c1ccccc1 (stereo not drawn)	none (no result: Mcl1-Bid inh, TNF death inh, zVAD death inh, Mcl1-Noxa inh, Bim-Mcl-1)
CCOC(=O)N1CCN(Cc2cn3ccccc3n2)CC1	Mcl1-Bid inh 56
Cc1ccc(-c2cc(C(=O)N3CCN(c4ccc(F)cc4)CC3)c3ccccc3n2)o1	none
CCOC(=O)c1c(-c2ccc(C)o2)csc1NC(=O)CSc1nncs1	none
COc1cc2c(C)nc3c(c(C)nn3-c3ccccc3)c2cc1OC	none
CC(=O)NC12CC3CC(C1)CC(C(=O)N1CCN(S(=O)(=O)c4cccc(C(F)(F)F)c4)CC1)(C3)C2	none (no result: Mcl1-Bid inh, TNF death inh, zVAD death inh, Mcl1-Noxa inh, Bim-Mcl-1)
O=[N+]([O-])c1ccc(NC(=S)NCCc2ccc(Cl)cc2)cc1	Mcl1-Bid inh 93.6
Nc1ccc(-c2nc3ccc(C(=O)O)cc3s2)cc1	Mcl1-Noxa inh 57
O=C(N/N=C/c1cc(Cl)ccc1O)c1ccc(Br)cc1	Mcl1-Noxa inh 63
COc1ccc(N2Nc3n[nH]c(N)c3N2)cc1	Mcl1-Noxa inh 56
Cc1ccc(CN2CCN(C(=O)c3ccco3)CC2)cc1	none
CC1=C(C(=O)OCc2ccccc2)C(/C=C/c2ccccc2)NC(=S)N1 (stereo not drawn)	Mcl1-Bid inh 53.8
